# Experimental data as given in PubChem BioAssay.
# For part of these data: Entries with a potency or affinity are not part of this list. Active and inactive are the calls of the source.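 How the source made its calls, unless noted: active means calcium signal ratio cut to more than 3 SD under the fully stimulated control mean yet still positive, in both repeats and the primary screen; inactive means the rest.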
# How the values were obtained:
# [1] = tested on: TRPC4 beta (transient receptor potential cation channel C4), mouse; assay: TRPC4 cation channel opening, retest – cell-based, Fluo4 calcium, HEK293 TRPC4beta/mu-opioid, duplicates, 10 µM, confirmation (AID 2426;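 active means fluorescence ratio normalized to control raised more than 50% in primary screen plus both repeat runs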;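 on activation: percent rise of integrated ratio over buffer wells lacking compound which define 0%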); details: Fluo4 calcium fluorescence, at 10 µM; stronger effect = higher value
# [2] = tested on: transient receptor potential cation channel C4 beta (TRPC4), mouse; assay: TRPC4 cation channel opening, second retest – cell-based, second round, Fluo4, HEK293 TRPC4beta/mu-opioid, 1 µM, confirmation (AID 2461;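 active means primary screen active and over 50% activation in each of two duplicate runs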); details: Fluo4 calcium fluorescence, at 1 µM; stronger effect = higher value
# [3] = tested on: TRPC4 (transient receptor potential cation channel C4 beta), mouse; assay: potentiation of DAMGO EC20 TRPC4 response – cell-based, second round, Fluo-4, HEK293 TRPC4beta/mu-opioid, 1 µM, confirmation (AID 2554;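 active means primary screen hit whose fluorescence ratio, in both repeats, exceeds the weak agonist control mean by 3 SD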); details: DAMGO EC20, Fluo-4 calcium flux, at 1 µM; stronger effect = higher value
# [4] = tested on: TRPC4 beta (transient receptor potential cation channel C4), mouse; assay: potentiation of DAMGO EC20 TRPC4 response – cell-based, Fluo-4, HEK293 TRPC4beta/mu-opioid, confirmation (AID 2555;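 active means primary screen hit whose calcium fluorescence ratio, in both repeats, exceeds the weak agonist control mean by 3 SD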); details: DAMGO EC20, Fluo-4 calcium flux, at 10 µM; stronger effect = higher value
# [5] = molecular target: Short transient receptor potential channel 4 (Mus musculus) (UniProt Q9QUQ5); assay: blockers of DAMGO-evoked TRPC4 calcium flux – cell-based, Fluo4, HEK293 TRPC4beta/mu-opioid, confirmation (AID 2636;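 active means calcium signal cut by more than 3 SD below the full-agonist control yet still positive, in both repeats and the earlier primary screen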); details: at 10 µM; stronger effect = higher value
# [6] = molecular target: Short transient receptor potential channel 4 (Mus musculus) (UniProt Q9QUQ5); assay: blockers of DAMGO-evoked TRPC4 calcium flux – cell-based, second round, Fluo4, HEK293 TRPC4beta/mu-opioid, 1 µM, confirmation (AID 2637); details: at 1 µM; stronger effect = higher value
# [7] = molecular target: Short transient receptor potential channel 4 (Mus musculus) (UniProt Q9QUQ5); assay: calcium entry via TRPC4 opening agents – cell-based, HEK293 TRPC4/mu-opioid, Fluo-4 calcium, dose response (AID 434937;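 active means primary screen activator hit with a dose response curve and TRPC4 channel activation at any tested dose; inactive means no activation, no dose response, or not a primary hit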)
# [8] = molecular target: Short transient receptor potential channel 4 (Mus musculus) (UniProt Q9QUQ5); assay: potentiation of DAMGO-evoked TRPC4 calcium signal – cell-based, HEK293 TRPC4/mu-opioid, Fluo-4 calcium, EC20 DAMGO, dose response (AID 434941;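 active means earlier screen potentiator hit that boosts the TRPC4 ion channel at some dose, with a dose response; inactive means no potentiation, no dose response, or not a prior hit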;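 further: calcium entry triggered by an EC20 dose of DAMGO at the co-expressed mu-opioid receptor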)
# [9] = molecular target: Short transient receptor potential channel 4 (Mus musculus) (UniProt Q9QUQ5); assay: block of DAMGO-driven TRPC4 calcium entry – cell-based, HEK293 TRPC4/mu-opioid, Fluo-4 calcium, dose response (AID 434942;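 active means primary screen inhibitor hit that blocks the TRPC4 channel at some tested dose, yielding a dose curve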)
# [10] = molecular target: Short transient receptor potential channel 6 (Mus musculus) (UniProt Q61143); assay: TRPC6 blockade by TRPC4 inhibitor hits – cell-based, HEK293, membrane potential dye, duplicate, selectivity assay for TRPC4 inhibitor project, confirmation (AID 434948;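 active means active in primary screen and both duplicates, each dropping signal beyond three positive-control SD with fluorescence still positive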); details: HEK293 TRPC6, membrane potential dye fluorescence, at 10 µM, stimulated with maximal-effect acetylcholine; stronger effect = higher value
# [11] = molecular target: Short transient receptor potential channel 6 (Mus musculus) (UniProt Q61143); assay: TRPC6 opening by TRPC4 activator hits – cell-based, HEK293, membrane potential dye, duplicate, selectivity assay for TRPC4 activator project, confirmation (AID 434950;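 active means membrane potential signal rise above negative control mean plus 3 SD in both duplicates, also active in the earlier TRPC4 screen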); details: HEK293 TRPC6, membrane potential fluorescence, at 10 µM; activation: stronger effect = higher value; outcome: activation
# [12] = molecular target: Short transient receptor potential channel 6 (Mus musculus) (UniProt Q61143); assay: positive modulators of mouse TRPC6 channel – HEK293 cells, membrane potential dye, duplicate, selectivity assay for TRPC4 potentiator project, confirmation (AID 434952;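 active means compound raising the membrane signal above positive-control mean plus 3 SD in both repeats, and a primary screen hit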); details: HEK293 TRPC6, membrane potential dye fluorescence, at 10 µM, maximal acetylcholine added after compound; stronger effect = higher value
# [13] = molecular target: Short transient receptor potential channel 4 (Mus musculus) (UniProt Q9QUQ5); assay: calcium flux activators in TRPC4/5HT1a cells, counter-screen for TRPC4 activator project, cell-based, second counter screen, HEK293 TRPC4/5HT1a, Fluo-4 (AID 434977;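 active means calcium signal rise above buffer-control mean plus 5 SD in both duplicates, and also a hit in the primary screen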;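 on activation: plate controls were assay buffer for no effect and maximal serotonin response for full effect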); details: Fluo-4 calcium flux, at 10 µM; stronger effect = higher value
# [14] = serotonin-gated TRPC4 signal block – cell-based, second counter screen, HEK293 TRPC4/5HT1a, Fluo-4, counter-screen for TRPC4 inhibitor project, confirmation (AID 434978;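 active means primary screen active whose calcium signal fell more than 3 SD beyond the full-serotonin control mean in both duplicate plates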;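 further: serotonin given first at submaximal then at maximal dose after compound preincubation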); details: Fluo-4 calcium flux, at 10 µM, serotonin added to trigger calcium flux; stronger effect = higher value
# [15] = tested on: TRPC4 (mouse), co-expressed with 5HT1a in HEK293; assay: enhancement of serotonin-evoked TRPC4 response – cell-based, second counter screen, HEK293 TRPC4/5HT1a, Fluo-4, counter-screen for TRPC4 potentiator project, confirmation (AID 434979;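 active means signal rise over 3 SD above mean of control wells given weak agonist, in both repeats and first screen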); details: Fluo-4 calcium flux, at 10 µM, serotonin added at its EC20 dose; stronger effect = higher value
# [16] = nonspecific calcium rise without TRPC4 – cell-based, HEK293 mu-opioid receptor line, counter-screen for TRPC4 activator project, confirmation (AID 449723;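 active means hit in primary screen, with calcium signal over 5 SD above buffer well mean in both duplicates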;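 further: counter screen cells carry the mu-opioid receptor alone and lack TRPC4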); details: HEK293 mu-opioid cells, Fluo-4 calcium fluorescence, at 10 µM; stronger effect = higher value
# [17] = nonspecific potentiation of DAMGO calcium response – cell-based, HEK293 mu-opioid receptor line, counter-screen for TRPC4 allosteric potentiator project, confirmation (AID 449724;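 active means calcium signal rise more than 3 SD above the low-dose agonist control mean, in both duplicate plates and the primary screen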); details: HEK293 mu-opioid receptor cells, Fluo-4 calcium flux, at 10 µM, compound added before EC20 DAMGO stimulus; stronger effect = higher value
# Chain of Short transient receptor potential channel 4 (Mus musculus) (Q9QUQ5 whole entry, looked up): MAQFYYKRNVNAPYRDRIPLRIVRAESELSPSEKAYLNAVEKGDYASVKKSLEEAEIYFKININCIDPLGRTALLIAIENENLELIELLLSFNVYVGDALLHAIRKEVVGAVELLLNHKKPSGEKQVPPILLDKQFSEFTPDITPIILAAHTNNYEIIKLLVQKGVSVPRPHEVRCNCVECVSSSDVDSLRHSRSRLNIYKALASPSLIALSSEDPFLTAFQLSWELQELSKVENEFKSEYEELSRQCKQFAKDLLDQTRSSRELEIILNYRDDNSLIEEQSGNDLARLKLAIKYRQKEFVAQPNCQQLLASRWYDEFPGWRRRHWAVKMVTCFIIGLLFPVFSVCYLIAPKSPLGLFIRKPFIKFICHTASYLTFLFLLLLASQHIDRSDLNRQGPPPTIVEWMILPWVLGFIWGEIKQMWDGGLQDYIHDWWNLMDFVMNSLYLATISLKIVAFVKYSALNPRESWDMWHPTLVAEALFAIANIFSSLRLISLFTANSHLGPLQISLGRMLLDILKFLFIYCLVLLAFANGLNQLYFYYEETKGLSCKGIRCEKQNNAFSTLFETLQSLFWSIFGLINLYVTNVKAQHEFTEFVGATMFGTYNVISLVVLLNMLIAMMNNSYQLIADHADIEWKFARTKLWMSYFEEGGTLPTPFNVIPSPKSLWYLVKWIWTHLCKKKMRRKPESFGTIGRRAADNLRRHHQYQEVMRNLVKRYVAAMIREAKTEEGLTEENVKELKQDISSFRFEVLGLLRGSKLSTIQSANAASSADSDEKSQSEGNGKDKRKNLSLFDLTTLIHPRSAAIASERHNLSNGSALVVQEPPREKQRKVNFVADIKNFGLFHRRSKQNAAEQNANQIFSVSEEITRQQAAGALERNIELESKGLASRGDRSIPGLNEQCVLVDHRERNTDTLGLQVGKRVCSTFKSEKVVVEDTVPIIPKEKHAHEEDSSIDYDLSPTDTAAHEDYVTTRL
# Chain of Short transient receptor potential channel 6 (Mus musculus) (Q61143 whole entry, looked up): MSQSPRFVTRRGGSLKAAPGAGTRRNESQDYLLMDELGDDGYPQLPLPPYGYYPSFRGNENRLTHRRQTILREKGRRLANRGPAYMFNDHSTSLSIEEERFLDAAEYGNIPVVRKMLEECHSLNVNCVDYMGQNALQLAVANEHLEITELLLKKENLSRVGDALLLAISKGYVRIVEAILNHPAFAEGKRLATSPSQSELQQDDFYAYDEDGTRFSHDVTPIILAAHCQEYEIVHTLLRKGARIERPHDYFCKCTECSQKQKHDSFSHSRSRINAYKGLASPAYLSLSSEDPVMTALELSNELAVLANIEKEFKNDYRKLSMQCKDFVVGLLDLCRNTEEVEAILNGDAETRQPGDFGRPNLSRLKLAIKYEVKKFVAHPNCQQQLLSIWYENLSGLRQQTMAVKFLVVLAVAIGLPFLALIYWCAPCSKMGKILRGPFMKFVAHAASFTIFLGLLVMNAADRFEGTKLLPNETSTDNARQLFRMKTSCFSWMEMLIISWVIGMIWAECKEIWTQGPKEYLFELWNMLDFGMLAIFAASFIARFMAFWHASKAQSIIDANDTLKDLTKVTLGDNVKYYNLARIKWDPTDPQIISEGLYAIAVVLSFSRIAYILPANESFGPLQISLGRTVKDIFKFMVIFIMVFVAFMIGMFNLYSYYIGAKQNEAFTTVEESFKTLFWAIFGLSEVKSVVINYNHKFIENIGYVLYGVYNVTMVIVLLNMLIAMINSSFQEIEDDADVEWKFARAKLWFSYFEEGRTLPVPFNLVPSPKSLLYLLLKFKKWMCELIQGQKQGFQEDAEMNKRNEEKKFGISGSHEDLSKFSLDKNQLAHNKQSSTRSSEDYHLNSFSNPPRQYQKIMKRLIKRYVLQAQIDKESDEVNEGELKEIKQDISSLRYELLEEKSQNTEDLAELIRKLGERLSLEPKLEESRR
smiles,measurement,setting,value
Cc1ccc(S(=O)(=O)N2CCN(c3cc4c(cc3[N+](=O)[O-])n(C)c(=O)n4C)CC2)cc1,outcome,[1],inactive
same,outcome,[2],inactive
same,outcome,[3],inactive
same,outcome,[4],inactive
same,outcome,[5],inactive
same,outcome,[6],inactive
same,outcome,[7],inactive
same,outcome,[8],inactive
same,outcome,[9],inactive
same,outcome,[10],inactive
same,outcome,[11],inactive
same,outcome,[12],inactive
same,outcome,[13],inactive
same,outcome,[14],inactive
same,potentiation,[15],10.6% (active)
same,outcome,[16],inactive
same,outcome,[17],inactive
CC1CCN(CC(O)COCCC23CC4CC(CC(C4)C2)C3)CC1 (stereo not given),outcome,[1],inactive
same,outcome,[2],inactive
same,outcome,[3],inactive
same,outcome,[4],inactive
same,outcome,[5],inactive
same,outcome,[6],inactive
same,outcome,[7],inactive
same,outcome,[8],inactive
same,outcome,[9],inactive
same,outcome,[10],inactive
same,outcome,[11],inactive
same,outcome,[12],inactive
same,outcome,[13],inactive
same,outcome,[14],inactive
same,outcome,[15],inactive
same,outcome,[16],inactive
same,outcome,[17],inactive
CC(C)CN(C(=O)COC(=O)COc1ccc2ccccc2c1)c1c(N)n(Cc2ccccc2)c(=O)[nH]c1=O,outcome,[1],inactive
same,outcome,[2],inactive
same,outcome,[3],inactive
same,outcome,[4],inactive
same,outcome,[5],inactive
same,outcome,[6],inactive
same,outcome,[7],inactive
same,outcome,[8],inactive
same,outcome,[9],inactive
same,outcome,[10],inactive
same,outcome,[11],inactive
same,outcome,[12],inactive
same,outcome,[13],inactive
same,outcome,[14],inactive
same,potentiation,[15],14.7% (active)
same,outcome,[16],inactive
same,outcome,[17],inactive
Cc1ccc(NC(=O)c2cc(N3C(=O)C=CC3=O)ccc2N2CCOCC2)cc1Cl,outcome,[1],inactive
same,outcome,[2],inactive
same,outcome,[3],inactive
same,outcome,[4],inactive
same,outcome,[5],inactive
same,outcome,[6],inactive
same,outcome,[7],inactive
same,outcome,[8],inactive
same,outcome,[9],inactive
same,outcome,[10],inactive
same,outcome,[11],inactive
same,outcome,[12],inactive
same,outcome,[13],inactive
same,outcome,[14],inactive
same,outcome,[15],inactive
same,outcome,[16],inactive
same,outcome,[17],inactive
COCCn1c(SCC(=O)Nc2ccc(S(=O)(=O)N3CCOCC3)cc2)nc2ccccc21,outcome,[1],inactive
same,outcome,[2],inactive
same,outcome,[3],inactive
same,potentiation,[4],12% (active)
same,outcome,[5],inactive
same,outcome,[6],inactive
same,outcome,[7],inactive
same,outcome,[8],inactive
same,outcome,[9],inactive
same,outcome,[10],inactive
same,outcome,[11],inactive
same,outcome,[12],inactive
same,outcome,[13],inactive
same,outcome,[14],inactive
same,potentiation,[15],26.5% (active)
same,outcome,[16],inactive
same,outcome,[17],inactive
Cc1c(N2C(=O)/C(=C/c3ccccc3)SC2=S)c(=O)n(-c2ccccc2)n1C,outcome,[1],inactive
same,outcome,[2],inactive
same,outcome,[3],inactive
same,outcome,[4],inactive
same,outcome,[5],inactive
same,outcome,[6],inactive
same,outcome,[7],inactive
same,outcome,[8],inactive
same,outcome,[9],inactive
same,outcome,[10],inactive
same,outcome,[11],inactive
same,outcome,[12],inactive
same,outcome,[13],inactive
same,outcome,[14],inactive
same,outcome,[15],inactive
same,outcome,[16],inactive
same,outcome,[17],inactive
O=C(Nc1cccc(C(F)(F)F)c1)c1cccc(NS(=O)(=O)c2ccc(O)c(C(=O)O)c2)c1,outcome,[1],inactive
same,outcome,[2],inactive
same,outcome,[3],inactive
same,outcome,[4],inactive
same,outcome,[5],inactive
same,outcome,[6],inactive
same,outcome,[7],inactive
same,outcome,[8],inactive
same,outcome,[9],inactive
same,outcome,[10],inactive
same,outcome,[11],inactive
same,outcome,[12],inactive
same,outcome,[13],inactive
same,outcome,[14],inactive
same,outcome,[15],inactive
same,outcome,[16],inactive
same,outcome,[17],inactive
CCc1nc2ccccc2n1Cc1ccc(F)cc1,outcome,[1],inactive
same,outcome,[2],inactive
same,outcome,[3],inactive
same,outcome,[4],inactive
same,outcome,[5],inactive
same,outcome,[6],inactive
same,outcome,[7],inactive
same,outcome,[8],inactive
same,outcome,[9],inactive
same,outcome,[10],inactive
same,outcome,[11],inactive
same,outcome,[12],inactive
same,outcome,[13],inactive
same,outcome,[14],inactive
same,outcome,[15],inactive
same,outcome,[16],inactive
same,outcome,[17],inactive
Cn1c(=O)cc(OCCCC(=O)NCCCN2CCN(Cc3ccccc3)CC2)c2ccccc21,outcome,[1],inactive
same,outcome,[2],inactive
same,potentiation,[3],19% (active)
same,potentiation,[4],19% (active)
same,outcome,[5],inactive
same,outcome,[6],inactive
same,outcome,[7],inactive
same,outcome,[8],inactive
same,outcome,[9],inactive
same,outcome,[10],inactive
same,outcome,[11],inactive
same,outcome,[12],inactive
same,outcome,[13],inactive
same,outcome,[14],inactive
same,potentiation,[15],21% (active)
same,outcome,[16],inactive
same,outcome,[17],inactive
c1cnc(N2CCN(c3cnccn3)CC2)nc1,outcome,[1],inactive
same,outcome,[2],inactive
same,outcome,[3],inactive
same,outcome,[4],inactive
same,outcome,[5],inactive
same,outcome,[6],inactive
same,outcome,[7],inactive
same,outcome,[8],inactive
same,outcome,[9],inactive
same,outcome,[10],inactive
same,outcome,[11],inactive
same,outcome,[12],inactive
same,outcome,[13],inactive
same,outcome,[14],inactive
same,outcome,[15],inactive
same,outcome,[16],inactive
same,outcome,[17],inactive
CC1CN(c2nc3c(c(=O)n(Cc4ccc(Cl)c(Cl)c4)c(=O)n3C)n2C)CC(C)O1 (stereo not given),outcome,[1],inactive
same,outcome,[2],inactive
same,outcome,[3],inactive
same,potentiation,[4],13% (active)
same,outcome,[5],inactive
same,outcome,[6],inactive
same,outcome,[7],inactive
same,outcome,[8],inactive
same,outcome,[9],inactive
same,outcome,[10],inactive
same,outcome,[11],inactive
same,outcome,[12],inactive
same,outcome,[13],inactive
same,outcome,[14],inactive
same,potentiation,[15],26.4% (active)
same,outcome,[16],inactive
same,outcome,[17],inactive
c1ccc2c(c1)[nH]c1c(N3CCCC3)ncnc12,outcome,[1],inactive
same,outcome,[2],inactive
same,outcome,[3],inactive
same,outcome,[4],inactive
same,outcome,[5],inactive
same,outcome,[6],inactive
same,outcome,[7],inactive
same,outcome,[8],inactive
same,outcome,[9],inactive
same,outcome,[10],inactive
same,outcome,[11],inactive
same,outcome,[12],inactive
same,outcome,[13],inactive
same,outcome,[14],inactive
same,outcome,[15],inactive
same,outcome,[16],inactive
same,outcome,[17],inactive
CN1CCN(c2ccc(Cl)cc2NC(=O)CC2OC(=O)c3ccccc32)CC1 (stereo not given),outcome,[1],inactive
same,outcome,[2],inactive
same,potentiation,[3],33% (active)
same,potentiation,[4],33% (active)
same,outcome,[5],inactive
same,outcome,[6],inactive
same,outcome,[7],inactive
same,outcome,[8],inactive
same,outcome,[9],inactive
same,outcome,[10],inactive
same,outcome,[11],inactive
same,outcome,[12],inactive
same,outcome,[13],inactive
same,outcome,[14],inactive
same,potentiation,[15],24.4% (active)
same,outcome,[16],inactive
same,outcome,[17],inactive
c1ccc(C2(CN3CCNC[C@H]3Cc3cccc4ccccc34)CC2)cc1,activation,[1],161% (active)
same,outcome,[2],inactive
same,outcome,[3],inactive
same,outcome,[4],inactive
same,outcome,[5],inactive
same,outcome,[6],inactive
same,outcome,[7],inactive
same,outcome,[8],inactive
same,outcome,[9],inactive
same,outcome,[10],inactive
same,outcome,[11],inactive
same,outcome,[12],inactive
same,activation,[13],5.82% (active)
same,outcome,[14],inactive
same,outcome,[15],inactive
same,outcome,[16],inactive
same,outcome,[17],inactive
CSc1ccc(CN(C)C(C)C(=O)NCc2ccccc2)cc1 (stereo not given),outcome,[1],inactive
same,outcome,[2],inactive
same,outcome,[3],inactive
same,outcome,[4],inactive
same,outcome,[5],inactive
same,outcome,[6],inactive
same,outcome,[7],inactive
same,outcome,[8],inactive
same,outcome,[9],inactive
same,outcome,[10],inactive
same,outcome,[11],inactive
same,outcome,[12],inactive
same,outcome,[13],inactive
same,outcome,[14],inactive
same,outcome,[15],inactive
same,outcome,[16],inactive
same,outcome,[17],inactive
